The text below walks through data of the antibiotic and cytotoxicity screens of Wong et al. (2023).

The campaign covered roughly 39,000 compounds. About 3,300 (8.5%) were called active. The list comes from a sample in which actives are over-represented; it also holds similar structures and randomly drawn compounds.

The test system of this experiment is HepG2. Put plainly: cytotoxicity call (relative viability < 0.9). The conditions noted are these: 10 µM.
`CC(C)NC(=O)Nc1ccc2c(c1)CC(=O)N([C@@H](C)CO)C[C@H](C)[C@H](CN(C)Cc1ccc(C(=O)O)cc1)O2`: the cytotoxicity call is “inactive”.

`COc1ccc(CN(C)C[C@H]2OCCCC[C@H](C)Oc3ccc(NS(=O)(=O)c4ccc(OC)cc4)cc3C(=O)N([C@@H](C)CO)C[C@@H]2C)cc1`: the cytotoxicity call is “inactive”.

Take `C[C@H](CO)N1C[C@H](C)[C@@H](CN(C)Cc2ccncc2)OCCCC[C@H](C)Oc2ccc(NS(=O)(=O)c3ccc(Cl)cc3)cc2C1=O`: the cytotoxicity call was “inactive”.

For `CO[C@H]1CN(C)C(=O)c2cc(NS(=O)(=O)CC(F)(F)F)ccc2OC[C@H](C)N(Cc2ccccn2)C[C@@H]1C`, the cytotoxicity call is “inactive”.

Take `Cc1noc(C)c1S(=O)(=O)Nc1ccc2c(c1)CC(=O)N([C@@H](C)CO)C[C@@H](C)[C@H](CN(C)Cc1ccc(Oc3ccccc3)cc1)O2`: the cytotoxicity call is “inactive”.

Turning to `C[C@@H]1CCCCO[C@@H](CN(C)C(=O)c2ccccc2)[C@H](C)CN([C@@H](C)CO)C(=O)c2cc(NC(=O)c3ccccc3)ccc2O1`, the cytotoxicity call is “inactive”.

Consider `C[C@@H]1CN([C@H](C)CO)C(=O)c2cc(Br)cnc2O[C@@H]1CN(C)C(=O)Nc1ccc(F)cc1`, for which the cytotoxicity call was “inactive”.

`CN1CCN(C(=O)C[C@H]2CC[C@@H]3[C@H](COC[C@H](O)CN3S(=O)(=O)c3cccc(F)c3)O2)CC1`: the cytotoxicity call is “inactive”.

In the case of `C[C@@H]1CN([C@H](C)CO)C(=O)c2cc(NC(=O)Cc3ccccc3)ccc2O[C@@H](C)CCCCO[C@@H]1CN(C)Cc1ccc(C(F)(F)F)cc1`, the cytotoxicity call is “inactive”.

Regarding `C[C@@H]1CN([C@@H](C)CO)S(=O)(=O)c2ccc(C3=CCCC3)cc2O[C@H]1CN(C)S(=O)(=O)c1ccc(F)cc1`, the cytotoxicity call was “inactive”.

Take `C[C@H](CO)N1C[C@H](C)[C@@H](CN(C)S(=O)(=O)c2cn(C)cn2)Oc2ccc(NS(=O)(=O)c3cccs3)cc2CC1=O`: the cytotoxicity call is “inactive”.

As to `CC(C)[Si]1(C(C)C)OCc2cc(-c3ccc(-c4ccc(Cl)c(Cl)c4)o3)nc(-c3ccc(Oc4ccccc4)cc3)c21`, the cytotoxicity call is “inactive”.

As for `COc1cccc(C(=O)Nc2ccc3c(c2)C(=O)N(C)[C@H]2CC[C@H](CC(=O)NCC(F)(F)F)O[C@H]2CO3)c1`, the cytotoxicity call was “inactive”.

For the compound `C[C@H]1[C@H]([Si](C)(C)F)[C@@H](CCO)O[C@]12C(=O)N(Cc1cccc(N(C=O)c3ccccc3)c1)c1ccccc12`, the cytotoxicity call is “inactive”.

On to `O=C(C[C@@H]1CC[C@@H]2[C@H](COC[C@@H](O)CN2S(=O)(=O)c2ccccc2)O1)N1CCc2ccccc2C1`, for which the cytotoxicity call is “inactive”.

In the case of `C[C@H]1CN([C@@H](C)CO)S(=O)(=O)c2ccc(C#Cc3ccncc3)cc2O[C@H]1CN(C)C(=O)Nc1ccc2c(c1)OCO2`, the cytotoxicity call is “active”.

Consider `C[C@@H]1CCCCO[C@H](CN(C)C(=O)NC2CCCCC2)[C@H](C)CN([C@@H](C)CO)C(=O)c2cc(NC(=O)c3ccccc3)ccc2O1`, for which the cytotoxicity call is “inactive”.

Consider `O=C(C[C@@H]1CC=CCCC(=O)OC[C@@H](Cc2c[nH]c3ccccc23)NC1=O)N[C@@H](CO)Cc1ccccc1`, for which the cytotoxicity call was “inactive”.

Regarding `NC(=O)[C@@]1(CCS(=O)(=O)c2ccccc2)N=C(c2ccc(OCCCO)cc2)O[C@H]1c1ccccc1`, the cytotoxicity call is “inactive”.

On to `CC(C)NC(=O)Nc1ccc2c(c1)C(=O)N([C@H](C)CO)C[C@H](C)[C@@H](CN(C)S(=O)(=O)c1cn(C)cn1)OCCCC[C@H](C)O2`, for which the cytotoxicity call was “inactive”.

`C[C@@H]1CN([C@@H](C)CO)C(=O)c2cc(NC(=O)Nc3cccc4ccccc34)ccc2O[C@@H]1CN(C)Cc1ccc(Oc2ccccc2)cc1`: the cytotoxicity call is “active”.

Take `COc1cccc(OC)c1C(=O)NC1C(=O)N2C1SC(C)(C)C2C(=O)[O-].[Na+]` (stereo unspecified): the cytotoxicity call was “inactive”.

On to `C[C@@H]1CCCCO[C@@H](CN(C)CC2CCCCC2)[C@H](C)CN([C@@H](C)CO)C(=O)c2cc(NC(=O)Nc3ccccc3)ccc2O1`, for which the cytotoxicity call is “inactive”.

On to `O=C(C[C@H]1C[C@@H]2c3cc(NC(=O)c4ccc5c(c4)OCO5)ccc3O[C@@H]2[C@H](CO)O1)NCC(F)(F)F`, for which the cytotoxicity call is “inactive”.

Consider `O=C(C[C@H]1C[C@H]2c3cc(NC(=O)NC4CCCC4)ccc3O[C@H]2[C@H](CO)O1)NCc1ccc(-c2ccccc2)cc1`, for which the cytotoxicity call was “inactive”.

As to `C[C@H]1CN([C@@H](C)CO)C(=O)Cc2cc(NC(=O)c3ccncc3)ccc2O[C@@H]1CN(C)Cc1ccc(-c2ccccc2)cc1`, the cytotoxicity call was “inactive”.

`CNC(=O)c1c(O)c2ccccc2n(C)c1=O`: the cytotoxicity call was “active”.

Take `COCC#Cc1cnc2c(c1)C(=O)N([C@@H](C)CO)C[C@H](C)[C@@H](CN(C)C(=O)c1cnccn1)O2`: the cytotoxicity call was “inactive”.

Regarding `C[C@@H]1CCCCO[C@@H](CN(C)CC2CCCCC2)[C@@H](C)CN([C@@H](C)CO)C(=O)c2cc(NS(=O)(=O)c3ccccc3)ccc2O1`, the cytotoxicity call is “inactive”.

As to `C[C@@H]1CCCCO[C@@H](CN(C)Cc2ccccc2)[C@@H](C)CN([C@H](C)CO)C(=O)c2cc(NC(=O)c3ccccc3)ccc2O1`, the cytotoxicity call was “inactive”.

With `C[C@@H]1CN([C@@H](C)CO)C(=O)c2cc(NS(=O)(=O)c3ccccc3)ccc2O[C@@H]1CN(C)Cc1ccc(-c2ccccc2)cc1`, the cytotoxicity call is “active”.

Regarding `Cc1nn(C)cc1NC(=O)C[C@H]1CC[C@H]2[C@@H](COc3ccc(NC(=O)C4CCOCC4)cc3C(=O)N2C)O1`, the cytotoxicity call is “inactive”.

On to `CC(C)NC(=O)Nc1cccc2c1O[C@H](CN(C)S(=O)(=O)c1ccc(Cl)cc1)[C@H](C)CN([C@@H](C)CO)C2=O`, for which the cytotoxicity call was “inactive”.

Consider `COc1ccc([C@H]2CC=CC[C@H](C)Oc3ccccc3C(=O)N(C)[C@H](Cc3ccccc3)C(=O)N2)c(OC)c1`, for which the cytotoxicity call was “inactive”.

Consider `C[C@@H]1CCCCO[C@H](CN(C)Cc2ccc(C(F)(F)F)cc2)[C@H](C)CN([C@@H](C)CO)C(=O)c2cc(NC(=O)Cc3ccccc3)ccc2O1`, for which the cytotoxicity call is “inactive”.

In the case of `CC(O)C(N)C(=O)O` (stereo unspecified), the cytotoxicity call was “inactive”.

With `C[C@@H]1CCCCO[C@@H](CN(C)C(=O)NC2CCCCC2)[C@H](C)CN([C@@H](C)CO)C(=O)c2cc(NC(=O)Nc3cccc4ccccc34)ccc2O1`, the cytotoxicity call was “inactive”.

Take `COc1ccc(-c2coc3cc(OC)ccc3c2=O)c(O)c1`: the cytotoxicity call is “inactive”.

`O=c1ccc(-c2ccncc2)n[nH]1`: the cytotoxicity call was “inactive”.

With `C[C@@H]1CN([C@@H](C)CO)C(=O)c2cccc(NC(=O)c3ccncc3)c2O[C@@H]1CN(C)S(=O)(=O)c1cccs1`, the cytotoxicity call was “active”.

Take `COc1ccc2c3c([nH]c2c1)[C@@H](CO)N(C[C@]13CCN(CC1)C(=O)c1ccccc1F)C(=O)Nc1ccc(cc1)F`: the cytotoxicity call was “inactive”.

In the case of `C[C@@H]1CN([C@H](C)CO)C(=O)c2cc(NS(C)(=O)=O)ccc2O[C@@H]1CN(C)Cc1ccc(C(=O)Nc2ccccc2N)cc1`, the cytotoxicity call was “inactive”.

Take `C[C@@H]1CN([C@@H](C)CO)C(=O)c2cc(NC(=O)Nc3ccc4c(c3)OCO4)ccc2O[C@@H]1CN(C)Cc1ccc(Cl)c(Cl)c1`: the cytotoxicity call is “active”.

On to `C[C@@H]1CN([C@H](C)CO)C(=O)c2cc(-c3ccc(F)cc3)cnc2O[C@@H]1CN(C)C(=O)Cc1ccccn1`, for which the cytotoxicity call is “inactive”.

For the compound `c1ccc(Oc2ccncc2)cc1`, the cytotoxicity call was “inactive”.

Regarding `O=C(NCc1ccccn1)C1CCNCC1`, the cytotoxicity call is “inactive”.

In the case of `Cc1noc(C)c1NC(=O)N(C)C[C@H]1Oc2c(NC(=O)Cn3cnnn3)cccc2C(=O)N([C@H](C)CO)C[C@@H]1C`, the cytotoxicity call was “inactive”.

With `Cc1cnc(CNC(=O)[C@H]2C[C@H]3[C@@H](CCN3S(C)(=O)=O)O2)cn1`, the cytotoxicity call is “inactive”.

For the compound `COc1cc(C)ccc1S(=O)(=O)N1[C@@H]2CC[C@@H](C2)[C@H]1c1nc2cccc(OCc3ccc(F)cc3)c2[nH]1`, the cytotoxicity call is “inactive”.

Take `C[C@H]1CN([C@@H](C)CO)C(=O)c2cccc(NC(=O)Nc3ccc(C(F)(F)F)cc3)c2O[C@H]1CN(C)Cc1ccc(C(F)(F)F)cc1`: the cytotoxicity call is “inactive”.

For the compound `C[C@@H]1CN([C@H](C)CO)C(=O)c2cc(NC(=O)CCCCCC(=O)Nc3ccccc3N)ccc2O[C@@H]1CN(C)Cc1ccc(Oc2ccccc2)cc1`, the cytotoxicity call is “active”.

On to `C[C@H](CO)N1C[C@H](C)[C@H](CN(C)Cc2ccc(Oc3ccccc3)cc2)Oc2ccc(NS(=O)(=O)c3ccc(Cl)cc3)cc2CC1=O`, for which the cytotoxicity call is “active”.

Regarding `COc1cccc(NC(=O)N(C)C[C@H]2Oc3cc(Br)ccc3S(=O)(=O)N([C@H](C)CO)C[C@H]2C)c1`, the cytotoxicity call is “inactive”.

`O=S(=O)(NCC[C@H]1CC[C@@H](NS(=O)(=O)c2ccccc2Cl)[C@H](CO)O1)c1ccc(F)cc1`: the cytotoxicity call is “inactive”.

As to `COc1ccc(CN(C)C[C@@H]2Oc3c(NC(=O)Nc4ccc(C(F)(F)F)cc4)cccc3C(=O)N([C@@H](C)CO)C[C@H]2C)cc1`, the cytotoxicity call is “active”.

Regarding `CN1C[C@@H]2CN(C(=O)[C@H]3CCOC3)C[C@H]2C1=O`, the cytotoxicity call was “inactive”.

Consider `C[C@H](CO)N1C[C@H](C)[C@@H](CN(C)S(=O)(=O)c2ccc(Cl)cc2)Oc2ccc(NS(C)(=O)=O)cc2C1=O`, for which the cytotoxicity call is “inactive”.

Regarding `C[C@@H]1CN([C@H](C)CO)C(=O)c2cc(NC(=O)Nc3ccccc3)ccc2O[C@H]1CN(C)Cc1ccc(C(F)(F)F)cc1`, the cytotoxicity call is “active”.

On to `CC(C)=C[C@H]1[C@@H](c2nc3ccc(Br)cc3[nH]2)C1(C)C`, for which the cytotoxicity call was “inactive”.

For the compound `COc1cccc(-c2cnc3c(c2)C(=O)N([C@H](C)CO)C[C@H](C)[C@H](CN(C)S(=O)(=O)c2cccc(OC)c2)O3)c1`, the cytotoxicity call is “inactive”.

Regarding `COc1ccc(S(=O)(=O)N(C)C[C@H]2Oc3ccc(NC(=O)Cc4ccccc4)cc3C(=O)N([C@H](C)CO)C[C@@H]2C)cc1`, the cytotoxicity call was “inactive”.

In the case of `S=C(SN1CCOCC1)N1CCOCC1`, the cytotoxicity call is “inactive”.

`O=C(N[C@H](NC(=S)Nc1ccc(F)c([N+](=O)[O-])c1)C(Cl)(Cl)Cl)C(c1ccccc1)c1ccccc1`: the cytotoxicity call was “active”.

On to `NC(=O)CCCCC(N)=O`, for which the cytotoxicity call is “inactive”.
